# ERp5 inh – inhibitors of ERp5-driven insulin aggregation, primary screen, biochemical, turbidity, absorbance 650 nm, single point; Protein disulfide-isomerase A6 (Homo sapiens), Q15084; 90 min; inhibition, % at 9.99 µM; 350,000 compounds, 0.05% hits;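 active means mean replicate inhibition above about 25%, with every replicate also reaching it, limit read from the data, passing the limit was not always enough; inconclusive means only one of those two criteria met; inactive means neither criterion met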
# SIRT5 block – SIRT5 desuccinylase inhibitors, primary screen, biochemical, fluorescence imaging, single point, set 5. Purified SirT5, succinyl-peptide AMC, trypsin-coupled fluorescence. inhibition, % at 15 µM. 330,000 compounds, 1.1% hits; in the data active means inhibition above about 15%; inconclusive means no clear call, values can overlap the other calls
# ERAP1 inh – human ERAP1 aminopeptidase inhibitors, primary screen, biochemical, single point, plate reader; Endoplasmic reticulum aminopeptidase 1 (Homo sapiens), Q9NZ08; recombinant ERAP1, Leu-AMC fluorescence, 60 min; inhibition, % at 10.7 µM; 340,000 compounds, 0.15% hits; AID 652197, 2013;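 active means mean replicate inhibition of at least 30%, or all replicates individually reaching that 30% level; inactive means mean below 30% and not every replicate reaching it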;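 further: 0% = neutral control wells and 100% = L-leucinethiol positive control wells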
# HDAC3 inh – HDAC3 deacetylase inhibitors, primary screen, biochemical, fluorescence, cell-free homogeneous; 320,000 compounds, 0.15% hits; recombinant HDAC3, fluorogenic peptide/trypsin coupled; Histone deacetylase 3 (Homo sapiens), O15379; inhibition, % at 8.3 µM; in the data active means inhibition above about 26%, passing the limit was not always enough; inconclusive means no clear call, values can overlap the other calls
# PDI turbidity – inhibitors of human PDI, primary screen, biochemical, turbidity, single point, plate reader; PDI insulin aggregation turbidity, A650, 90 min; 350,000 compounds, 0.052% hits; Protein disulfide-isomerase (Homo sapiens), P07237; inhibition, % at 10 µM; AID 588391, 2011;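 active means mean inhibition across replicates of 30% or more, whatever share of single replicates reach that level; inconclusive means mean inhibition below 30% while every single replicate reaches 30%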
# Target sequence (P07237 whole entry, looked up): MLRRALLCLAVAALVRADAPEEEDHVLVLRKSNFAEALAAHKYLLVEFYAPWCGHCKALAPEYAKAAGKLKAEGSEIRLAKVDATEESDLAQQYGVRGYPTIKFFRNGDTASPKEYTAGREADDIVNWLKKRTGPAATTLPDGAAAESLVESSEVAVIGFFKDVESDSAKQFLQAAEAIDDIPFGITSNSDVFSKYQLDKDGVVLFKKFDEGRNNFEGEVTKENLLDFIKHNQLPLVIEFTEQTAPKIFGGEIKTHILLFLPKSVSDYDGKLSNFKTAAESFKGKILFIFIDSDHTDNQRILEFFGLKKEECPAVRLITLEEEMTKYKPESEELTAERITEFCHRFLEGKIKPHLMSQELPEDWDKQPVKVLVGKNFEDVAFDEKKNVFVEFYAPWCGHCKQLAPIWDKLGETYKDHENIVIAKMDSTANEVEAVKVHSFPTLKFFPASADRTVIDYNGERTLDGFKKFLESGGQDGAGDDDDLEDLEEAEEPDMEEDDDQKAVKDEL
# * marks the source's active call; other numbers are inactive results; ? = inconclusive; . = not tested or not shown. The entries come from a sample that favours hits as a whole.
SMILES,ERp5 inh,SIRT5 block,ERAP1 inh,HDAC3 inh,PDI turbidity
Cc1ccc(S(=O)(=O)N2CCOCC2)cc1C(=O)OCC(=O)c1c(N)n(C)c(=O)n(C)c1=O,3,0,6,-2,2
Cc1cccc(NC(=S)N/N=C/c2cccc(O)c2)c1C,-2,0,.,.,2
COc1cccc(CN2CCC3(CC2)CN(S(C)(=O)=O)[C@@H](CO)c2[nH]c4cc(OC)ccc4c23)c1,-7,2,-8,.,.
O=C(CNCc1ccccn1)Nc1cc(C(F)(F)F)ccc1N1CCOCC1,4,17*,0,2,-6
C[C@@H](NC(=O)C[C@H]1CC[C@H]2[C@@H](COC[C@@H](O)CN2Cc2ccc(C(F)(F)F)cc2)O1)c1ccccc1,0,17*,-1,.,.
COc1ccc(S(=O)(=O)Nc2ccc3c(c2)C(=O)N([C@@H](C)CO)C[C@@H](C)[C@@H](CN(C)C(=O)Nc2ccc(F)cc2)OCCCC[C@@H](C)O3)cc1,-8,18*,-2,.,.
COc1ccc(C2=Nn3c(nnc3-c3ccccc3F)SC2)cc1OC1CCCC1,1,20*,-1,2,-7
CN(C)C(=O)C[C@H]1C[C@H]2c3cc(NS(C)(=O)=O)ccc3O[C@H]2[C@@H](CO)O1,33*,1,1,.,.
Cc1ccc(S(=O)(=O)Nc2ccc3c(c2)C(=O)N([C@H](C)CO)C[C@@H](C)[C@H](CN(C)C(=O)Nc2ccc(F)cc2)OCCCC[C@H](C)O3)cc1,0,21*,-3,.,.
Cc1noc(C)c1S(=O)(=O)Nc1ccc2c(c1)C(=O)N([C@@H](C)CO)C[C@@H](C)[C@H](CN(C)Cc1ccc(C(F)(F)F)cc1)OCCCC[C@H](C)O2,4,9,4,.,.
CN(CC(=O)Nc1ccc(F)cc1)CC(=O)NC1CCCCC1,25*,0,-3,1,11
O=C(Cn1nc(-c2ccc(F)cc2)ccc1=O)Nc1ccc2c(c1)OCCO2,0,-3,2,2,-2
C[C@H]1CCCCO[C@@H](CN(C)C(=O)Nc2ccc3c(c2)OCO3)[C@@H](C)CN([C@@H](C)CO)C(=O)c2cc(NS(C)(=O)=O)ccc2O1,1,-1,-1,.,.
O=C(Nc1ccccc1)N[C@@H]1CC[C@@H](CCn2cc(-c3ccccc3F)nn2)O[C@@H]1CO,1,0,-4,.,.
O=C(Cn1nc(-c2ccc(Cl)cc2)ccc1=O)NCC1COCCO1 (stereo not drawn),1,18*,-6,-2,-2
Cc1cnc(CNC(=O)c2ccc3sc([C@@H]4O[C@H](CO)[C@H](O)[C@H](O)[C@H]4O)nc3c2)cn1,7,.,-3,.,-1
COC(=O)[C@@]12C[C@@H](CC(=O)NCc3ccccc3)C(=O)N(Cc3ccccc3)C1=CCC(C)(C)C2,0,36*,0,.,.
Cc1ccc(S(=O)(=O)Nc2ccc3c(c2)C(=O)N([C@@H](C)CO)C[C@@H](C)[C@@H](CN(C)S(=O)(=O)c2ccc(Cl)cc2)O3)cc1,1,20*,1,.,.
CC(=O)N1CCCCN2[C@@H](CO)[C@H](c3ccc(Br)cc3)[C@@H]2C1,4,17*,3,.,.
Cc1ccc(S(=O)(=O)Nc2ccc(NC(=O)Nc3cccc(C(F)(F)F)c3)cc2)cc1,1,-1,-1,31*,8
C[C@@H]1CN([C@H](C)CO)S(=O)(=O)c2ccc(-c3cccc(F)c3)cc2O[C@H]1CN(C)C(=O)Nc1cc(F)ccc1F,2,16*,-1,.,.
O=C(/C=C/Nc1nccs1)C(F)(F)Cl,6,1,0,54*,0
Cc1cc(C(=O)Nc2cccc3c2O[C@@H](CN(C)CC2CC2)[C@H](C)CN([C@H](C)CO)C3=O)n(C)n1,4,1,0,.,.
Cc1ccc(S(=O)(=O)Nc2ccc3c(c2)C(=O)N([C@@H](C)CO)C[C@H](C)[C@H](CN(C)S(=O)(=O)c2cccs2)OCCCC[C@H](C)O3)cc1,-3,4,1,.,.
CC(=O)Nc1ccc2c(c1)Cc1cc(N3C(=O)C=CC3=O)ccc1-2,-7,-4,34*,.,-17
SMILES,ERp5 inh,SIRT5 block,ERAP1 inh,HDAC3 inh,PDI turbidity
C#CCOC(=O)c1ccccc1C(=O)n1nnc2ccccc21,.,.,.,94*,3
C[C@@H]1CN([C@@H](C)CO)C(=O)Cc2cc(NC(=O)Nc3ccc(F)cc3)ccc2O[C@@H]1CN(C)Cc1ccc(Oc2ccccc2)cc1,-4,1,1,.,.
C[C@H]1CN([C@@H](C)CO)C(=O)c2cc(NS(C)(=O)=O)ccc2O[C@@H]1CN(C)C(=O)Nc1cccc2ccccc12,5,-4,-2,.,.
CC(C)CC(NS(=O)(=O)c1ccc2[nH]c(=O)c(=O)[nH]c2c1)C(=O)O (stereo not drawn),-1,3,3,-3,0
O=C(c1ccncc1)N1CC(=O)N2[C@H](CO)[C@H](c3ccc(/C=C/c4ccccc4)cc3)[C@@H]2C1,3,3,1,.,.
COc1cccc(S(=O)(=O)Nc2ccc3c(c2)OC[C@@H](C)NC[C@@H](C)[C@@H](OC)CN(C)C3=O)c1,-3,-1,4,.,.
c1ccc(COc2cccc(-c3cc4nc(NCCc5ccncc5)ccn4n3)c2)cc1,4,19*,5,.,-5
CCOC1=C/C(=C/c2c(N)n3nc(CC(=O)N4CCCC4)sc3nc2=O)C=CC1=O,2,-2,0,-1,7
C#CCOCCOCCOCCNc1nc(N2CCN(C(=O)CCCCCCCCCCNC(=O)[C@H](CCCCN)n3cc(C)nn3)CC2)nc(N2CCN(C(=O)CCCCCCCCCCNC(=O)[C@@H]([C@H](C)CC)n3cc(CCCCCN)nn3)CC2)n1,.,.,.,31*,-5
C[C@H](CO)N1C[C@H](C)[C@@H](CN(C)C(=O)CCC(F)(F)F)OCCCC[C@H](C)Oc2ccc(NS(=O)(=O)c3ccc(Cl)cc3)cc2C1=O,-1,13,4,.,.
CCNC(=O)N1CCC(c2nc3ccccc3s2)CC1,-2,-3,-4,2,13
Cn1c(=O)[nH]c(=O)c2c1nc(SCC(=O)O)n2CCc1ccccc1,.,.,.,37*,19
C[C@H]1CN([C@@H](C)CO)C(=O)c2cc(NC(=O)Cc3ccccc3)ccc2O[C@@H]1CN(C)C(=O)Nc1ccccc1,-1,4,-1,.,.
Nc1ncnc2c1ncn2[C@@H]1O[C@H](C(=O)N[C@@H](CCc2ccccc2)C(=O)N2CCN(C(=O)N3CCCCC3)CC2)[C@@H](O)[C@H]1O,0,0,2,.,.
O=S(=O)(c1ccc(-c2ccccc2)cc1)N1[C@@H]2CNC[C@H]1C2c1ccc(-c2cccnc2)cc1 (stereo partly drawn),-1,0,0,.,.
CCCC#Cc1ccc2c(c1)O[C@H](CN(C)C(=O)c1ccccc1F)[C@H](C)CN([C@@H](C)CO)S2(=O)=O,-2,19*,2,.,.
O=C(C[C@H]1CC[C@@H]2[C@H](COC[C@@H](O)CN2Cc2ccccc2F)O1)N[C@H]1CCN(Cc2ccccc2)C1,-2,23*,2,.,.
CO[C@@H]1CN(C)C(=O)c2cc(NC(=O)C3CCC3)ccc2OC[C@H](C)N(C(=O)CN(C)C)C[C@H]1C,0,-3,1,.,.
Cc1ccc(S(=O)(=O)N(C)C[C@@H]2Oc3ccc(NC(=O)C4CC4)cc3C(=O)N([C@@H](C)CO)C[C@@H]2C)cc1,3,-3,0,.,.
CCCc1cc(NCCCn2ccnc2)n2nc(C)c(-c3ccccc3)c2n1,4,18*,.,13,-3
COC(=O)CSc1n[nH]c(=S)s1,-1,1,22,10,17
CO[C@H]1CC[C@H]2CCN(C)C(=O)[C@H](C)N(C)C(=O)c3cccc(C#N)c3OC[C@H]1O2,-3,-1,-1,.,.
CC(C)CC#Cc1ccc2c(c1)O[C@H](CN(C)C(=O)Nc1ccccc1F)[C@H](C)CN([C@H](C)CO)S2(=O)=O,2,18*,0,.,.
COc1ccc(NC(=O)Nc2ccc3c(c2)C(=O)N([C@@H](C)CO)C[C@@H](C)[C@@H](CN(C)Cc2ccncc2)O3)cc1,-7,27*,2,.,.

# Bioassay records: PubChem BioAssay, Broad Institute
